# Data taken from PubChem BioAssay (NCATS).
# Records with an inconclusive call do not appear. A number with no mark means an inactive call. Active and inactive are the calls of the source. The call rests on the fitted dose curve; in most records, active means well fitted inhibition curve with a large enough effect; inconclusive means small, poorly fitted or top-dose-only effect; inactive means no such curve, though single readings can be large or run the other way.
# Assay: Primary qHTS for inhibitors of La Crosse Virus (LACV) - induced cell death in SH-SY5Y cells (AID 1508616);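 further: top concentration of the series differs between compounds; 0% = infected DMSO wells and 100% = uninfected DMSO wells; higher means more rescue of cells from virus-induced death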
# Conditions: SH-SY5Y LACV cytopathicity rescue, ATP luminescence, 6 d; series mostly up to 4.29 µM
# Procedure, shortened: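 SH-SY5Y cells (6000/well) plated 24 h, then given compounds by pin transfer and LACV at 0.01 MOI for 6 days at 37C. Viability measured by ATPLite luminescence, normalized to infected DMSO and uninfected DMSO.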
SMILES,outcome,activity change
FC(F)(F)C(F)(F)C(F)(F)C(F)(F)C(F)(F)C(F)(F)C(F)(F)C(F)(F)Br,inactive,
CCCCc1cc2ccccc2c(OCCN(C)C)n1,inactive,
Cc1ccc(S(=O)(=O)NC(=O)NC2CCCC2)cc1,inactive,
COc1ccc(C(=O)c2ccccc2O)c(O)c1,inactive,
CCOC(=O)C(C#N)=C(c1ccccc1)c1ccccc1,inactive,
Nc1nc(-c2ccccc2)c(Br)c(=O)[nH]1,inactive,
O=[N+]([O-])c1cccc(S(=O)(=O)NCCNS(=O)(=O)c2cccc([N+](=O)[O-])c2)c1,inactive,
CN(C)CCOC(=O)C(c1ccccc1)C1(O)CCCC1 (stereo unspecified),inactive,
CCCCCCCCOc1ccc(C(=O)c2ccccc2)c(O)c1,inactive,
COc1cc(N)c(Cl)cc1C(=O)NC1CCN(Cc2ccccc2)CC1,inactive,
Nc1ccc(S(=O)(=O)NCc2ccccc2)cc1,inactive,
CCc1cc(Cl)c(OC)c(C(=O)NC[C@@H]2CCCN2CC)c1O,inactive,
OCc1ccccn1,inactive,
Cc1cccc(C)c1NC(=O)c1ccccc1C(=O)O,inactive,
COc1cc(O)c(C(=O)c2ccccc2)cc1S(=O)(=O)O,inactive,
CCc1nn(CCCN2CCN(c3cccc(Cl)c3)CC2)c(=O)n1CCOc1ccccc1,inactive,
OC1C(O)C(O)C(O)C(O)C1O (stereo unspecified),inactive,
CC(=O)Nc1ccc(OCC(O)CNC(C)C)cc1 (stereo unspecified),inactive,

SMILES,outcome,activity change
O=C(NCCc1c[nH]c2ccccc12)c1cccnc1,inactive,
Cc1cccc(C)c1NC(=O)CN1CCCCCC1,inactive,
CN1CCc2cccc3c2[C@H]1Cc1ccc(O)c(O)c1-3,inactive,
COc1ccc2c(c1)c1c3n2CCN(C)C3=NCC1,inactive,
O=C(O)Cc1csc(-c2ccc(Cl)cc2)n1,inactive,
CCCCCCCCCCCCCCCC(=O)O,inactive,
C=C[C@@]1(C)CC(=O)[C@]2(O)[C@@]3(C)[C@@H](O)CCC(C)(C)[C@@H]3[C@H](O)[C@H](OC(C)=O)[C@@]2(C)O1,inactive,
COc1cc(C(=O)N2CCCCCCC2)cc(OC)c1OC,inactive,
c1ccc(-c2nc[nH]c2-c2ccccc2)cc1,inactive,
CCN[C@@H]1C[C@H](N)[C@@H](OC2OC(CN)=CCC2N)[C@H](O)[C@H]1O[C@H]1OC[C@](C)(O)[C@H](NC)[C@H]1O (stereo partly specified),,-7.05% [at 0.0343 µM]
CCCCN=C(N)N=C(N)N,inactive,
Cc1cc(NS(=O)(=O)c2ccc(N)cc2)nc(C)n1,inactive,
O=C1OC(CN2CCOCC2)CN1/N=C/c1ccc([N+](=O)[O-])o1 (stereo unspecified),inactive,
CC(C)NCC(O)c1ccc2ccccc2c1 (stereo unspecified),inactive,
CCOc1ccc(NC(C)=O)cc1,inactive,
CCOC(=O)[C@@](C)(N)Cc1ccc(O)c(O)c1,inactive,
CC(C)(C)NC[C@H](O)COc1cccc2c1CCCC2=O,inactive,
O=C(N/N=C/c1ccc([N+](=O)[O-])o1)c1ccc(O)cc1,inactive,
